Measurements as given in the supplement of paper PMC12282887.
± gives the standard deviation of the averaged measurements.

Experiments:
Assay in all cases: promoter activity interaction Z-score (Lux/OD deviation from empty-vector control); higher = stronger promoter induction by the compound
[1] = system: E. coli BW25113 acrABp lux reporter
Summary of the method: (§1)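 Wild-type E. coli BW25113 and three single-gene deletion strains, each carrying a low-copy luxCDABE promoter reporter, were grown at 37°C in 40 µl LB Lennox per well of a 384-well plate. Every compound was applied at four 1:2 dilutions in biological duplicates, and OD600 and luminescence were read every 30 min for 12 h. Integration covered 0–8 h for wild type and 1–9 h for deletion strains, and wells under 10% of the median growth value were removed. Scores are Z-transformed residuals of growth-normalised luminescence fitted against a control.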

[2] = system: E. coli BW25113 micFp lux reporter
Summary of the method: as §1

[3] = system: E. coli BW25113 ompFp lux reporter
Summary of the method: as §1

[4] = system: E. coli BW25113 robp lux reporter
Summary of the method: as §1

[5] = system: E. coli BW25113 soxSp lux reporter
Summary of the method: as §1

[6] = system: E. coli BW25113 tolCp lux reporter
Summary of the method: as §1

[7] = 28.4 µg/ml, genetic background: wild type
[8] = 28.4 µg/ml, genetic background: ΔmarA
[9] = 28.4 µg/ml, genetic background: Δrob
[10] = 28.4 µg/ml, genetic background: ΔsoxS
[11] = 56.8 µg/ml, genetic background: wild type
[12] = 56.8 µg/ml, genetic background: ΔmarA
[13] = 56.8 µg/ml, genetic background: Δrob
[14] = 56.8 µg/ml, genetic background: ΔsoxS
[15] = 113.7 µg/ml, genetic background: wild type
[16] = 113.7 µg/ml, genetic background: ΔmarA
[17] = 113.7 µg/ml, genetic background: Δrob
[18] = 113.7 µg/ml, genetic background: ΔsoxS
[19] = 227.3 µg/ml, genetic background: wild type
[20] = 227.3 µg/ml, genetic background: ΔmarA
[21] = 227.3 µg/ml, genetic background: Δrob
[22] = 227.3 µg/ml, genetic background: ΔsoxS

For `COc1ccc(CCN(C)CCCC(C#N)(c2ccc(OC)c(OC)c2)C(C)C)cc1OC` (stereo unspecified) [Verapamil], the “promoter activity interaction Z-score” value [1, 7] was -0.0103 ± 0.0068, the “promoter activity interaction Z-score” value [1, 8] was 0.651 ± 0.14 and the “promoter activity interaction Z-score” value [1, 9] was -0.17 ± 0.16. For the same compound, the “promoter activity interaction Z-score” value [1, 10] was -0.0848 ± 0.7, the “promoter activity interaction Z-score” value [1, 11] was 0.383 ± 0.58 and the “promoter activity interaction Z-score” value [1, 12] was 0.649 ± 0.29. For the same compound, the “promoter activity interaction Z-score” value [1, 13] was 0.236 ± 0.12, the “promoter activity interaction Z-score” value [1, 14] was -0.365 ± 0.9 and the “promoter activity interaction Z-score” value [1, 15] was 0.623 ± 0.79. For the same compound, the “promoter activity interaction Z-score” value [1, 16] was 2.27 ± 1.4, the “promoter activity interaction Z-score” value [1, 17] was 0.0537 ± 0.02 and the “promoter activity interaction Z-score” value [1, 18] was -0.0861 ± 0.73. The “promoter activity interaction Z-score” value [1, 19] was 0.502 ± 0.14, the “promoter activity interaction Z-score” value [1, 20] was 2.09 ± 0.52 and the “promoter activity interaction Z-score” value [1, 21] was 0.279 ± 0.19. For the same compound, the “promoter activity interaction Z-score” value [1, 22] was 0.136 ± 0.55, the “promoter activity interaction Z-score” value [2, 7] was 0.174 ± 0.55 and the “promoter activity interaction Z-score” value [2, 8] was 0.00711 ± 0.17. For the same compound, the “promoter activity interaction Z-score” value [2, 9] was 0.232 ± 0.1, the “promoter activity interaction Z-score” value [2, 10] was -0.114 ± 0.26 and the “promoter activity interaction Z-score” value [2, 11] was 0.0628 ± 0.15. The “promoter activity interaction Z-score” value [2, 12] was 0.0935 ± 0.19, the “promoter activity interaction Z-score” value [2, 13] was 0.195 ± 0.062 and the “promoter activity interaction Z-score” value [2, 14] was -0.187 ± 0.36. For the same compound, the “promoter activity interaction Z-score” value [2, 15] was 0.65 ± 0.19, the “promoter activity interaction Z-score” value [2, 16] was 0.105 ± 0.032 and the “promoter activity interaction Z-score” value [2, 17] was 0.115 ± 0.16. For the same compound, the “promoter activity interaction Z-score” value [2, 18] was -0.238 ± 0.43, the “promoter activity interaction Z-score” value [2, 19] was 0.41 ± 0.066 and the “promoter activity interaction Z-score” value [2, 20] was -0.0581 ± 0.06. For the same compound, the “promoter activity interaction Z-score” value [2, 21] was -0.1466 ± 0.00035, the “promoter activity interaction Z-score” value [2, 22] was -0.0743 ± 0.052 and the “promoter activity interaction Z-score” value [3, 7] was -0.365 ± 0.11. The “promoter activity interaction Z-score” value [3, 8] was -1.14 ± 0.89, the “promoter activity interaction Z-score” value [3, 9] was -0.51 ± 0.49 and the “promoter activity interaction Z-score” value [3, 10] was -0.279 ± 0.15. For the same compound, the “promoter activity interaction Z-score” value [3, 11] was -0.296 ± 0.077, the “promoter activity interaction Z-score” value [3, 12] was -0.384 ± 0.03 and the “promoter activity interaction Z-score” value [3, 13] was -0.384 ± 0.42. The “promoter activity interaction Z-score” value [3, 14] was -0.491 ± 0.42, the “promoter activity interaction Z-score” value [3, 15] was 0.443 ± 0.46 and the “promoter activity interaction Z-score” value [3, 16] was 0.589 ± 0.067. The “promoter activity interaction Z-score” value [3, 17] was 0.355 ± 1.1, the “promoter activity interaction Z-score” value [3, 18] was -0.599 ± 0.19 and the “promoter activity interaction Z-score” value [3, 19] was 1.21 ± 0.48. For the same compound, the “promoter activity interaction Z-score” value [3, 20] was 1.56 ± 0.13, the “promoter activity interaction Z-score” value [3, 21] was 1.4 ± 0.93 and the “promoter activity interaction Z-score” value [3, 22] was 1.09 ± 0.35. The “promoter activity interaction Z-score” value [4, 7] was 0.158 ± 0.075, the “promoter activity interaction Z-score” value [4, 8] was 0.0269 ± 0.54 and the “promoter activity interaction Z-score” value [4, 9] was 0.215 ± 1.7. For the same compound, the “promoter activity interaction Z-score” value [4, 10] was 0.00204 ± 1.1, the “promoter activity interaction Z-score” value [4, 11] was 1.19 ± 0.91 and the “promoter activity interaction Z-score” value [4, 12] was -0.42 ± 0.62. The “promoter activity interaction Z-score” value [4, 13] was -0.201 ± 0.23, the “promoter activity interaction Z-score” value [4, 14] was 0.308 ± 0.86 and the “promoter activity interaction Z-score” value [4, 15] was 1.4 ± 0.44. For the same compound, the “promoter activity interaction Z-score” value [4, 16] was 1.73 ± 0.022, the “promoter activity interaction Z-score” value [4, 17] was 0.608 ± 0.43 and the “promoter activity interaction Z-score” value [4, 18] was -0.00665 ± 0.6. For the same compound, the “promoter activity interaction Z-score” value [4, 19] was 1.1 ± 0.18, the “promoter activity interaction Z-score” value [4, 20] was 2.29 ± 0.91 and the “promoter activity interaction Z-score” value [4, 21] was 0.783 ± 1.4. For the same compound, the “promoter activity interaction Z-score” value [4, 22] was 1.05 ± 0.94, the “promoter activity interaction Z-score” value [5, 7] was -0.18 ± 0.32 and the “promoter activity interaction Z-score” value [5, 8] was -0.165 ± 0.065. For the same compound, the “promoter activity interaction Z-score” value [5, 9] was 0.0441 ± 0.32, the “promoter activity interaction Z-score” value [5, 10] was -0.273 ± 0.25 and the “promoter activity interaction Z-score” value [5, 11] was -0.187 ± 0.26. For the same compound, the “promoter activity interaction Z-score” value [5, 12] was -0.0917 ± 0.18, the “promoter activity interaction Z-score” value [5, 13] was -0.138 ± 0.19 and the “promoter activity interaction Z-score” value [5, 14] was -0.142 ± 0.42. The “promoter activity interaction Z-score” value [5, 15] was 0.17 ± 0.18, the “promoter activity interaction Z-score” value [5, 16] was -0.0904 ± 0.16 and the “promoter activity interaction Z-score” value [5, 17] was -0.00688 ± 0.12. For the same compound, the “promoter activity interaction Z-score” value [5, 18] was -0.0619 ± 0.28, the “promoter activity interaction Z-score” value [5, 19] was -0.0451 ± 0.043 and the “promoter activity interaction Z-score” value [5, 20] was -0.359 ± 0.078. For the same compound, the “promoter activity interaction Z-score” value [5, 21] was -0.361 ± 0.061, the “promoter activity interaction Z-score” value [5, 22] was -0.0524 ± 0.36 and the “promoter activity interaction Z-score” value [6, 7] was 0.46 ± 1.1. For the same compound, the “promoter activity interaction Z-score” value [6, 8] was -0.252 ± 0.52, the “promoter activity interaction Z-score” value [6, 9] was 1.67 ± 0.9 and the “promoter activity interaction Z-score” value [6, 10] was 0.403 ± 0.82. For the same compound, the “promoter activity interaction Z-score” value [6, 11] was 0.842 ± 0.79, the “promoter activity interaction Z-score” value [6, 12] was 0.112 ± 0.0026 and the “promoter activity interaction Z-score” value [6, 13] was 1.38 ± 0.88. The “promoter activity interaction Z-score” value [6, 14] was 0.773 ± 0.7, the “promoter activity interaction Z-score” value [6, 15] was 1.44 ± 0.11 and the “promoter activity interaction Z-score” value [6, 16] was 0.195 ± 0.35. The “promoter activity interaction Z-score” value [6, 17] was 0.654 ± 0.3, the “promoter activity interaction Z-score” value [6, 18] was 0.501 ± 1.5 and the “promoter activity interaction Z-score” value [6, 19] was 0.0187 ± 0.66. The “promoter activity interaction Z-score” value [6, 20] was -0.769 ± 0.041, the “promoter activity interaction Z-score” value [6, 21] was -0.237 ± 0.19 and the “promoter activity interaction Z-score” value [6, 22] was -0.139 ± 0.8.
